Data reported in the supplement of paper PMC11732987, “Enantioselective OTUD7B fragment discovery through chemoproteomics screening and high-throughput optimisation” (Communications Chemistry, 2025).

Key:
Assay in all cases: log2 ratio of Biotin-Ahx-Ub-VS probe labelling (fragment/DMSO); higher = less target engagement (more negative = stronger competition), active = hit call of the paper (q ≤ 0.05, log2 ratio ≤ -1)
Details in all cases: compound concentration: 200 uM; treatment time: 3 h
[1] = target: T1, USP42 (UniProt Q9H9J4)
T1 sequence (whole entry): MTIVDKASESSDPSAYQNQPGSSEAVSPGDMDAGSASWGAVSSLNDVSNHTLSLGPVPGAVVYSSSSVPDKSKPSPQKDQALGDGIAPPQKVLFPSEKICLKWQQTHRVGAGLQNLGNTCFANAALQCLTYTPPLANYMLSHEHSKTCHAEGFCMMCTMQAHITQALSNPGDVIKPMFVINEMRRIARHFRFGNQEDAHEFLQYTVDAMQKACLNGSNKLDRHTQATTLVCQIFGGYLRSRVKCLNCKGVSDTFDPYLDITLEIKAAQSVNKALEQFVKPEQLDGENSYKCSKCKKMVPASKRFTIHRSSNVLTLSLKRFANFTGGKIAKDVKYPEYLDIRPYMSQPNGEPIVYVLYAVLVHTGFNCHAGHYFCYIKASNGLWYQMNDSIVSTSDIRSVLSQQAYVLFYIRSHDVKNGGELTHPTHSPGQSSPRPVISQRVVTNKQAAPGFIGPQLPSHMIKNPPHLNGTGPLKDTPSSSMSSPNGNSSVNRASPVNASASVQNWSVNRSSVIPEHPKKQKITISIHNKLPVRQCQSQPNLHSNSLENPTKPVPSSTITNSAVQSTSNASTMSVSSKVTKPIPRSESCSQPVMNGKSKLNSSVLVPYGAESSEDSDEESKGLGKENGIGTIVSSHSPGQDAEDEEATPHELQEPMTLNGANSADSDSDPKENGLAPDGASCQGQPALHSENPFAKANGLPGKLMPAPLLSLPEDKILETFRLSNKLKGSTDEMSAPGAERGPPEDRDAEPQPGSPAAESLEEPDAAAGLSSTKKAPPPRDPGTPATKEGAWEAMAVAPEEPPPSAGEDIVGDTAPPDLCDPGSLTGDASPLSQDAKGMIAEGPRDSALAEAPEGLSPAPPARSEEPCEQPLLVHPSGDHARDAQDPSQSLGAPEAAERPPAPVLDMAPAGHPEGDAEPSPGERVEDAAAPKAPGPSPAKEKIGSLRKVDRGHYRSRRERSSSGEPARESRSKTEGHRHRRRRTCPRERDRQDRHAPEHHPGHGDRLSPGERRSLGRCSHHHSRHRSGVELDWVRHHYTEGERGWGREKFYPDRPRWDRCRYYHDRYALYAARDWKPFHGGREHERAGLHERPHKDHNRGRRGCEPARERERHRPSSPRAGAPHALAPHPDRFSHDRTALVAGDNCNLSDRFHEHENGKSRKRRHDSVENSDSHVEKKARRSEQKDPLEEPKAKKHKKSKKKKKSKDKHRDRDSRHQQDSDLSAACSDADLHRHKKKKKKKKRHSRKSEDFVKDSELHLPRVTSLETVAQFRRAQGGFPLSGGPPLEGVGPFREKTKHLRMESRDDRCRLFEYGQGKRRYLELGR
Summary of the method: (§1)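 The table lists average log2 ratios of fragment over vehicle, from an unpaired t-test on global-median-normalised Spectronaut label-free quantities. Proteins with ≥2 unique peptides were used. Samples were HEK293T lysate (495 µg) treated in triplicate with fragment at 200 µM or vehicle for 3 h, then with Biotin-Ahx-Ub-VS (0.5 µM final) for 1 h, with labelled DUBs NeutrAvidin-enriched and run by diaPASEF LC-MS/MS.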

[2] = target: USP46 (UniProt P62068)
USP46, sequence (P62068 whole entry): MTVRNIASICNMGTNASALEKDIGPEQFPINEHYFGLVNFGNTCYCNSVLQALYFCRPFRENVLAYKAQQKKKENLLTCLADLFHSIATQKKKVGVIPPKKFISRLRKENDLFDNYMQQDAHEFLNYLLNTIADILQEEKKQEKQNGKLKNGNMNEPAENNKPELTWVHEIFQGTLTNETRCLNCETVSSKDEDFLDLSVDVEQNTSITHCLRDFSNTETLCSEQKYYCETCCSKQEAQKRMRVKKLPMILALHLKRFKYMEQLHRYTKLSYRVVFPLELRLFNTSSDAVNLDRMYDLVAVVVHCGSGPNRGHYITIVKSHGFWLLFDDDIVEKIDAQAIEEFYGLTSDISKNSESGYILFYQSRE
Summary of the method: as §1

[3] = target: T2, USP47 (UniProt Q96K76)
T2 sequence (whole entry): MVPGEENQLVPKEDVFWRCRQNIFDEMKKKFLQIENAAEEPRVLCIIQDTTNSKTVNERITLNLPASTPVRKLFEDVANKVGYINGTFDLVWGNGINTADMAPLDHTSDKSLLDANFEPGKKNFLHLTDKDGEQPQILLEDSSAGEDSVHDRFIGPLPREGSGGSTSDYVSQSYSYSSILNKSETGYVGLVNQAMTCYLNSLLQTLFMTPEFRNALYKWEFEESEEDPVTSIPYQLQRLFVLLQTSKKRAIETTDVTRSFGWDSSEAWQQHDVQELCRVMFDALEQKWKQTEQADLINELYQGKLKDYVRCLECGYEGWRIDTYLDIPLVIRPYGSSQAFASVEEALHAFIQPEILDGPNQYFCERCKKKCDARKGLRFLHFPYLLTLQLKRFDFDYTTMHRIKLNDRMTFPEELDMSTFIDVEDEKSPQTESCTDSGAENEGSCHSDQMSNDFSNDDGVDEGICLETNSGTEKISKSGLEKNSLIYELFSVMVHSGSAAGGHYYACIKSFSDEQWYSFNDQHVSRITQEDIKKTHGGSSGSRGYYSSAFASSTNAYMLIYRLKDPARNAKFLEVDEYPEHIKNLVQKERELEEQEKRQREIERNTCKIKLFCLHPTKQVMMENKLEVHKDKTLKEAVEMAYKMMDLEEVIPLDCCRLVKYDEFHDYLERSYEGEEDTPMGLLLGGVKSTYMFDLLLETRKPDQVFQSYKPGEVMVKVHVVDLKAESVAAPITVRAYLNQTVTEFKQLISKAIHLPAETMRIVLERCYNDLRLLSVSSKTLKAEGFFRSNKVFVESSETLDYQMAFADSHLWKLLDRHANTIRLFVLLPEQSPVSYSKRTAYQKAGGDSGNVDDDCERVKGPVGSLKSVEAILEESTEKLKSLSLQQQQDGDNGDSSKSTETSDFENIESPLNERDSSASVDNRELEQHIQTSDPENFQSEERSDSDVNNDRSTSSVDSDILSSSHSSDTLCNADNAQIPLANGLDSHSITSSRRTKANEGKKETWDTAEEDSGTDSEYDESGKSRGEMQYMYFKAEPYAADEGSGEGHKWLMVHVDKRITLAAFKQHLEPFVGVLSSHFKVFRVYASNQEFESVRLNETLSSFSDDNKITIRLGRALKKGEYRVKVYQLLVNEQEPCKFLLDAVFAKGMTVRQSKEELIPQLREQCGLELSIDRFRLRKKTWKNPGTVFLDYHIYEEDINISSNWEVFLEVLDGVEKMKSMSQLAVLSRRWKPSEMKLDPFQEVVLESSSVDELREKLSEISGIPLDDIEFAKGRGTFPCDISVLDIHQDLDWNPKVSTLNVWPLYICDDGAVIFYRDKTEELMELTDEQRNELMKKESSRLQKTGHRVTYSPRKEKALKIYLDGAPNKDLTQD
Summary of the method: as §1

[4] = target: T3, USP48 (UniProt Q86UV5)
T3 sequence (whole entry): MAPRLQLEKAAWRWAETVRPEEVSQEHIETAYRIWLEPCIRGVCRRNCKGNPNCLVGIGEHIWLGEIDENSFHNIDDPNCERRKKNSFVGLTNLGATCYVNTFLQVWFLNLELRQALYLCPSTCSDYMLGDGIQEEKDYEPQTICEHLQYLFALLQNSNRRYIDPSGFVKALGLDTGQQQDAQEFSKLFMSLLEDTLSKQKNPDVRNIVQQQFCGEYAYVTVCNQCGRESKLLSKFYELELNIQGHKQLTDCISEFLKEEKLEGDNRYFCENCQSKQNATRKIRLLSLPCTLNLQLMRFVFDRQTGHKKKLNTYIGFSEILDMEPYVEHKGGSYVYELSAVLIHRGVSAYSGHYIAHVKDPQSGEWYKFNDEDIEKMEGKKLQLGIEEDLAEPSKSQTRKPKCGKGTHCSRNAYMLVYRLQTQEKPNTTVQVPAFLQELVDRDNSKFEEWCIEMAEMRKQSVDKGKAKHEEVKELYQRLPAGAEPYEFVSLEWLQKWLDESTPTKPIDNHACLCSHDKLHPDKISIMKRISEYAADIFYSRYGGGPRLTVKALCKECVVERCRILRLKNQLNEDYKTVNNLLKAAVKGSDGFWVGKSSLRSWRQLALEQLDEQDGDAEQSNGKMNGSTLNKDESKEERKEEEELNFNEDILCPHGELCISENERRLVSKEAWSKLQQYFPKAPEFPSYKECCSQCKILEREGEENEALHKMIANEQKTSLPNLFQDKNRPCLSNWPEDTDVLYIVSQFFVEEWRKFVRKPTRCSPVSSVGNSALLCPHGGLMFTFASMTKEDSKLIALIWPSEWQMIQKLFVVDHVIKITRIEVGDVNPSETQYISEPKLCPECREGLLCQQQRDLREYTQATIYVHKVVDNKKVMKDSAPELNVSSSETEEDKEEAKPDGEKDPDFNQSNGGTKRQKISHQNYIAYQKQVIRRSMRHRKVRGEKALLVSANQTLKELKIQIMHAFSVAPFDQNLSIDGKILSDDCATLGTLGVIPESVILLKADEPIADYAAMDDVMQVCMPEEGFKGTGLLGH
Summary of the method: as §1

[5] = target: T4, USP5 (UniProt P45974)
T4 sequence (whole entry): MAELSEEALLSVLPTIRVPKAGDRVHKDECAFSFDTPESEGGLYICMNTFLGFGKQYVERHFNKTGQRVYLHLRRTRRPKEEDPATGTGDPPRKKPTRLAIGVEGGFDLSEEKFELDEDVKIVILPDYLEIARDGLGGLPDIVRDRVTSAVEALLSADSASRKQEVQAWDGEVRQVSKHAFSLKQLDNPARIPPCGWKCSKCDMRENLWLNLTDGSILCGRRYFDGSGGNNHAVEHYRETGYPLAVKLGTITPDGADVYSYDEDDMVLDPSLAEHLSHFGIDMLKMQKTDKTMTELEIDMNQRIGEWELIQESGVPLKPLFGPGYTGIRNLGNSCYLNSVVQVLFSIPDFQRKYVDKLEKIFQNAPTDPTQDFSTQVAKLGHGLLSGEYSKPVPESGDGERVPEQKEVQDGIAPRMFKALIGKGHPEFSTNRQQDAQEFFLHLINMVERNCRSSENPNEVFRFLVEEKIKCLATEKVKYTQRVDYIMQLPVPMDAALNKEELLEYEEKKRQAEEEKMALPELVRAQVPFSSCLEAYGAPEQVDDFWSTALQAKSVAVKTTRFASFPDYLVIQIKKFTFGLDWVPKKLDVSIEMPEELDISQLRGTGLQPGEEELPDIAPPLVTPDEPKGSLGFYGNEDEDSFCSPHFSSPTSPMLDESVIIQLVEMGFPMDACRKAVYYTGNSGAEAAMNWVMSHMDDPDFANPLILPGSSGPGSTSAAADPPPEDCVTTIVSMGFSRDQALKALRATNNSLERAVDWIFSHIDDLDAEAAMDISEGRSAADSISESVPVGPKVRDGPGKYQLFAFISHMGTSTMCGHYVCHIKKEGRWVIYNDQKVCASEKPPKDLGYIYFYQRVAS
Summary of the method: as §1

[6] = target: USP54 (UniProt Q70EL1)
Summary of the method: as §1

[7] = target: USP7 (UniProt Q93009)
USP7, sequence (Q93009 whole entry, looked up): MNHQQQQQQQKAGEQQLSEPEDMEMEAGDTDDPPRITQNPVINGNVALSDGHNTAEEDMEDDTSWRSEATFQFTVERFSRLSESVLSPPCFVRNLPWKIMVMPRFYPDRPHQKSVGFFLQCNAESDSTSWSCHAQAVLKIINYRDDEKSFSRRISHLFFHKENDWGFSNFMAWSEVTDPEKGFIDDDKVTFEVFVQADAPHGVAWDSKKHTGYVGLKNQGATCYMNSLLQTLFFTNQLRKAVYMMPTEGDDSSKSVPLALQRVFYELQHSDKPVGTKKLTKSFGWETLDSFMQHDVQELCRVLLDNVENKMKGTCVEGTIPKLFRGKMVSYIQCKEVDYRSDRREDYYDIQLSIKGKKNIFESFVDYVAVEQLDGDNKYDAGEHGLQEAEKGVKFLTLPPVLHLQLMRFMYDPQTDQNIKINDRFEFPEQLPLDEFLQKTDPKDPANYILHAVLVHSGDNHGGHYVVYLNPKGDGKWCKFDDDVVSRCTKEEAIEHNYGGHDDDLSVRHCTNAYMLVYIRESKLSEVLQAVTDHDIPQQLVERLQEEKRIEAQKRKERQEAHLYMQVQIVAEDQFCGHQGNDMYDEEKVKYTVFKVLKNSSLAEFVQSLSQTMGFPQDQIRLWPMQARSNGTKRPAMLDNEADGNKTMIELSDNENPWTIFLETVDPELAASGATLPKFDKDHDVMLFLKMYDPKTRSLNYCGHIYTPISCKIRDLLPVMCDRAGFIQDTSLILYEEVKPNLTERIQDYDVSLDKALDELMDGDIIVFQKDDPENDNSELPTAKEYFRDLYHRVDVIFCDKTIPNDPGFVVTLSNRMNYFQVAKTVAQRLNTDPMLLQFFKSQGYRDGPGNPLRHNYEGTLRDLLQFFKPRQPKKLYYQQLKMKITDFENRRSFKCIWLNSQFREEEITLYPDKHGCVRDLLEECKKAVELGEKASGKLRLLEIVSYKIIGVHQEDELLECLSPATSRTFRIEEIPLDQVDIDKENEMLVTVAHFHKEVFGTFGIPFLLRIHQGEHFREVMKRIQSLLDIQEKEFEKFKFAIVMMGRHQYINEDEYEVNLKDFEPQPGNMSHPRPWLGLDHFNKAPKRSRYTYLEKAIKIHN
Summary of the method: as §1

[8] = target: T5, USP8 (UniProt P40818)
T5 sequence (whole entry): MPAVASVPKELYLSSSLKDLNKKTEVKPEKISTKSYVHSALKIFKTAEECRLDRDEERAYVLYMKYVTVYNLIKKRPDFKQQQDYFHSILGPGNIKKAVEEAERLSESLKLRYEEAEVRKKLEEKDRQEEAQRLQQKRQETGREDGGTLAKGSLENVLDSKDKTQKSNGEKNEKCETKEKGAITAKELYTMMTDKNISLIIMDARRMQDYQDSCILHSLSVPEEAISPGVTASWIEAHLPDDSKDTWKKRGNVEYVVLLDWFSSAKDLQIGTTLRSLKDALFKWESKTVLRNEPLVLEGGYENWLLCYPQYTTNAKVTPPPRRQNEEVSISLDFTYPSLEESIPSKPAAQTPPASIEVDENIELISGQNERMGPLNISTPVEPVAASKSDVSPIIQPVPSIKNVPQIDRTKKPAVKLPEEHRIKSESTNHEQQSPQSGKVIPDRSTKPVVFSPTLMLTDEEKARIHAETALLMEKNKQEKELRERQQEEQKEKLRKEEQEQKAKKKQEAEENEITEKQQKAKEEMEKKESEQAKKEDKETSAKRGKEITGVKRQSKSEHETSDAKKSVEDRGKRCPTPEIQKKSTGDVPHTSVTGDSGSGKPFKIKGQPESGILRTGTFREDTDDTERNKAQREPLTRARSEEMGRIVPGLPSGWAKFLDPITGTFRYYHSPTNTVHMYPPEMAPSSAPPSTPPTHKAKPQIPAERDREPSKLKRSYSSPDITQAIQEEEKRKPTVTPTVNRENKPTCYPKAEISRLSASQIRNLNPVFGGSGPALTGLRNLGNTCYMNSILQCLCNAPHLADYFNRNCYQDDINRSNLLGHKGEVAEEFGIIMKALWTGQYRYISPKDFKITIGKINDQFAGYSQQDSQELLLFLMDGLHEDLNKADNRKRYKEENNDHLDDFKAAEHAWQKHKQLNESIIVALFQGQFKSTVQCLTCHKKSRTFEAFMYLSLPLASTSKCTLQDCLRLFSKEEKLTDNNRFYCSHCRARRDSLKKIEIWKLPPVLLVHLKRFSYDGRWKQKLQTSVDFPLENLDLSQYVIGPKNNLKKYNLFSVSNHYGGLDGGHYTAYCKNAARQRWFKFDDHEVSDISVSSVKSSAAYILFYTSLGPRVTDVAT
Summary of the method: as §1

[9] = target: USP9X (UniProt Q93008)
USP9X, sequence (Q93008 whole entry): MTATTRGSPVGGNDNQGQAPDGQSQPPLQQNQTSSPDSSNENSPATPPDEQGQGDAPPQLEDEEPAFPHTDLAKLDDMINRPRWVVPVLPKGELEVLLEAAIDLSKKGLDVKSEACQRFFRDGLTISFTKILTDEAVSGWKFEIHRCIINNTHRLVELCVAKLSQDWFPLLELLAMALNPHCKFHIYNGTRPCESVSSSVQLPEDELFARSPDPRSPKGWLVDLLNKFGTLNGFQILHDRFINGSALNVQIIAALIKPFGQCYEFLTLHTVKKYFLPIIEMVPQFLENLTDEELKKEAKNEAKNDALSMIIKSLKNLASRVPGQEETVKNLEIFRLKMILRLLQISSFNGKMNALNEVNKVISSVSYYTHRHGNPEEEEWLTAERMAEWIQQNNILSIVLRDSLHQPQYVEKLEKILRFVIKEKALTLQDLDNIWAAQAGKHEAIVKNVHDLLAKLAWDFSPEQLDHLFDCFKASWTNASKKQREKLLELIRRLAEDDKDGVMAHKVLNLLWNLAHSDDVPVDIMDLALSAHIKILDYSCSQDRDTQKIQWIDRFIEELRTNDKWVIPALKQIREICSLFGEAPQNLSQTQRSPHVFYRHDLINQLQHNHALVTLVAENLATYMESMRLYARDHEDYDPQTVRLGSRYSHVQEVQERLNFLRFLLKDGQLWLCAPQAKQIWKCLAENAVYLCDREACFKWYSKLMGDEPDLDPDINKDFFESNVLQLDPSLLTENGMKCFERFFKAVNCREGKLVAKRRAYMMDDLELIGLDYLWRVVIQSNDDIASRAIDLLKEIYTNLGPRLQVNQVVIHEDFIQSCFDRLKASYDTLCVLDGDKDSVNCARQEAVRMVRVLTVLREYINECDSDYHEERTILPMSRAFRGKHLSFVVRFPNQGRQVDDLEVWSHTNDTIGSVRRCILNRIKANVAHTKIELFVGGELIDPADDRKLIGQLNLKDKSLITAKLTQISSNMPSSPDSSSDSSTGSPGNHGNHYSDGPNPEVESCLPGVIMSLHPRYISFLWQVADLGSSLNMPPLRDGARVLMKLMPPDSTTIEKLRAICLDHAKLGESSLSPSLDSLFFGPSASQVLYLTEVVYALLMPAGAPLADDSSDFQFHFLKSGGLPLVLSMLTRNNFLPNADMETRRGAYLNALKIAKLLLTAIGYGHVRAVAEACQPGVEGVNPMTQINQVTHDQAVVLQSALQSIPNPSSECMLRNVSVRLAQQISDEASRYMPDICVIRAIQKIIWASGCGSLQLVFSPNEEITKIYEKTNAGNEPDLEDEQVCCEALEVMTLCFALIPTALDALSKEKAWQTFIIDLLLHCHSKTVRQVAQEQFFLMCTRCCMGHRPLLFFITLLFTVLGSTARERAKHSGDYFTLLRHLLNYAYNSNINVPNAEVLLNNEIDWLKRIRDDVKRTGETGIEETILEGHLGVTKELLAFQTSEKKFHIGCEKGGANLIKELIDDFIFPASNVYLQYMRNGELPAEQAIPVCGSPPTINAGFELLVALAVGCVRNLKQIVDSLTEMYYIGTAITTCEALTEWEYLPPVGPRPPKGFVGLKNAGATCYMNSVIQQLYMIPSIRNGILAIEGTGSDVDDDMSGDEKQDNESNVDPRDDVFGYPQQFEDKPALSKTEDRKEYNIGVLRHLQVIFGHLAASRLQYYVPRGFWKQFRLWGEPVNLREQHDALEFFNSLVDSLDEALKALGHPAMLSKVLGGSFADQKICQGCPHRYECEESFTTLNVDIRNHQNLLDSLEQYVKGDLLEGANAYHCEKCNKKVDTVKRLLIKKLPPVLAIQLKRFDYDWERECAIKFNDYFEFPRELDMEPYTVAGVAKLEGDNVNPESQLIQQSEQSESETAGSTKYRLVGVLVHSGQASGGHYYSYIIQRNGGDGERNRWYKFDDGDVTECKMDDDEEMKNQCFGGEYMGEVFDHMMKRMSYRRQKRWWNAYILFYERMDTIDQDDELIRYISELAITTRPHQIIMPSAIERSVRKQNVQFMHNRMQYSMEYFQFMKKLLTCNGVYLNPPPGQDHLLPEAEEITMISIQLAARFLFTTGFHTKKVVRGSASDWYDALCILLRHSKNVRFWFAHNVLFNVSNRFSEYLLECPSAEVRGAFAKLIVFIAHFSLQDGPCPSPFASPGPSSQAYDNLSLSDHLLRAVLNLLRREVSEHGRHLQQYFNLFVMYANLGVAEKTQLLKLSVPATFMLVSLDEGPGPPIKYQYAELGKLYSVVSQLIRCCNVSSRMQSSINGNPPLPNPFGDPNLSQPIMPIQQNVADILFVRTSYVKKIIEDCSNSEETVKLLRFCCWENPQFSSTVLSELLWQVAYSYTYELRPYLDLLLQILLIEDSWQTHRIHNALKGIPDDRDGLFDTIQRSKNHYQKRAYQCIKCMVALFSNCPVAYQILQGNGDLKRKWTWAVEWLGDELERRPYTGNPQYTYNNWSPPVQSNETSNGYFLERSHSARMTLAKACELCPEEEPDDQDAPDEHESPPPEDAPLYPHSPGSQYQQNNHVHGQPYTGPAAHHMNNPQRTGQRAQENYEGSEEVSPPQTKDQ
Summary of the method: as §1

[10] = target: UniProt O00487
UniProt O00487, sequence (O00487 whole entry): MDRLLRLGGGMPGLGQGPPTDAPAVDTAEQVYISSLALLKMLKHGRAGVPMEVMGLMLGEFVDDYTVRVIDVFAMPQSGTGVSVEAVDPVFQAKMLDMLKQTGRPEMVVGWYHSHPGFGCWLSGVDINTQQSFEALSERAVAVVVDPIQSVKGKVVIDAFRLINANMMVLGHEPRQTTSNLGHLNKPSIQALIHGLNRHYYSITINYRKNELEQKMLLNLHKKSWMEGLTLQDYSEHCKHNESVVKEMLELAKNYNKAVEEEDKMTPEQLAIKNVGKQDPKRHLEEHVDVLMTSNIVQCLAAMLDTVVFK
Summary of the method: as §1

Measured: log2 ratio of Biotin-Ahx-Ub-VS probe labelling

CC(c1ccccc1)N(C)C(=O)CCl (stereo not given)
inactive: [1] -0.0241 | [2] -0.161 | [3] 0.0295 | [4] -0.407 | [5] 0.359 | [6] 0.0889 | [7] -0.735 | [8] -0.0666 | [9] -0.115 | [10] -0.0533
